Screens as filed in PubChem.
HSV augment: enhancers of HSV replication in host cells, fold increase, host cell viability; AID 1956, 2009; HSV replication augmentation in cells; 220,000 tested, 0.005% active; maximum fold increase; in the data active = maximum fold increase above about 1.5; inconclusive = no clear call, values can overlap the other calls; tested in PC3 cells
ROMK primary: ROMK potassium channel modulators, primary screen, cell-based, thallium flux, MLSMR library; ATP-sensitive inward rectifier potassium channel 1 (Homo sapiens), P48048; Tet-inducible ROMK, thallium flux fluorescence; actives lie on both sides; B-score at 10 µM; 130,000 tested, 2% active;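 active = signal ratio slope over the read window, or its plate-corrected B-score, at least 3 SD from the plate mean, either direction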;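 note: B-score of the F/F0 ratio slope over 7 to 12 s after thallium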
Target sequence (P48048 whole entry, looked up): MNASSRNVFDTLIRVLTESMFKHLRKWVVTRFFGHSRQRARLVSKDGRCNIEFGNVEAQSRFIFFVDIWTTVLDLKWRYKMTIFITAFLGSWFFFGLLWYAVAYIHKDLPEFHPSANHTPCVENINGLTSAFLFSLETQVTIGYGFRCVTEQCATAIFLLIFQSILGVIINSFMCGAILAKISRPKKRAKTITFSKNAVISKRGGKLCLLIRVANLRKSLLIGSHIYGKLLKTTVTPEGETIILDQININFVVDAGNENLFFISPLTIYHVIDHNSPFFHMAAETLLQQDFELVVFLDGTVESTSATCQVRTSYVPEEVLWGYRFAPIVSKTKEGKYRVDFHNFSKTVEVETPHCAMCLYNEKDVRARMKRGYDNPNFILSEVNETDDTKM
Arbovirus inh: antivirals against arbovirus infection, primary screen, cell-based, full library, 10K replicate subset. arbovirus infection cell-based antiviral screen. inhibition, % at 10 µM. 200,000 tested, 0.37% active; in the data active = inhibition above about 30%
m-calpain inh: inhibitors of pig calpain II, primary screen, biochemical, fluorogenic peptide substrate, 1536-well. purified calpain II, 30 min. AID 1236, 2008. inhibition, % at 16 µM. 220,000 tested, 0.37% active;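 active = inhibition above about 50%, limit read from the data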
Efa HMGR inh: inhibitors of E. faecalis class II HMGR, primary screen, biochemical, Enterococcus faecalis; HMG-CoA reductase (Enterococcus faecalis, mvaE); inhibition, % at 10 µM; AID 1066, 2008; 190,000 tested, 0.41% active; purified E. faecalis HMGR, NADPH absorbance 340 nm kinetic;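 active = inhibition above a set limit, the median over all tested compounds plus 3 SD, cut at about 9.5% in these data; inconclusive = no clear call, values can overlap the other calls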;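 note: enzyme runs in reverse so mevalonate oxidation gives rising NADPH absorbance; 0% = complete reaction with DMSO and 100% = background rate lacking mevalonate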
ROMK hit retest: ROMK channel modulator hit retest, confirmation, cell-based, thallium flux, duplicate, resupplied hits; normalized thallium flux (F/F0 slope) at 10 µM; fluorescence ratio; hits give low values; shares compounds with ROMK primary; 3,000 tested, 54% active;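 active = Flux at 10 µM at least 3 SD below or above vehicle control mean in one or both replicates; inconclusive = no clear call, values can overlap the other calls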
* = called active by the depositor; i = inactive; u = inconclusive; x = not tested or not shown. This is a sample that favours compounds with a hit; in the whole collection about 2.1% have one here.

SMILES	HSV augment	ROMK primary	Arbovirus inh	m-calpain inh	Efa HMGR inh	ROMK hit retest
CC1(C)CN=C(NCc2ccccc2Cl)S1	i	x	-6	2	-2	x
CCOC(=O)[C@]1(C#N)[C@@H]2C=CC(C(C)=O)=CN2[C@@H](C(N)=O)[C@@H]1c1ccsc1	i	-3.6*	13	-26	-4	0.049*
CCOc1cc(CNCCc2c[nH]c3ccccc23)cc(Cl)c1OC	i	-3.2*	-36	-24	-7	0.061*
CCOc1ccccc1-n1c(O)c(C=NCCCN(CC)CC)c(=O)[nH]c1=O	i	x	-1	-13	-14	x
NC(=O)c1cn(C2OC(CO)C(O)C2O)c2ncnc(N)c12 (stereo not given)	i	4*	-17	20	-6	0.092
CNC(=O)Nc1ccc(C(=O)N/N=C\C23CC[C@@H](O)CC2(O)CC[C@@H]2[C@@H]3CCC3(C)C(C4=CC(=O)OC4)CCC23O)cc1 (stereo not given in full)	i	x	x	-11	x	u
CN1c2ccc([N+](=O)[O-])cc2CC2(C(=O)NC(=O)N(c3ccc(Br)cc3)C2=O)C1c1ccccc1 (stereo not given)	i	x	17	11	-3	0.072
O=C1N(c2ccccc2)C(c2cccnc2)N2CCCN12 (stereo not given)	i	2.5*	-2	-5	3	0.087
NC1=Nc2ccccc2Oc2ccccc21	x	x	5	7	1	0.048*
Clc1ccc2c(c1)C(OC1CN3CCC1CC3)c1ccccc1CS2 (stereo not given)	i	x	-34	-14	1	x
Cc1c(N=Cc2c(O)n(CCc3ccc(F)cc3)c(=O)[nH]c2=O)c(=O)n(-c2ccccc2)n1C	i	2.3	3	-18	-4	x
O=C(/C=C/c1c[nH]c2ccccc12)c1c(O)n(CCc2ccccc2)c(=O)[nH]c1=O	u	x	x	10	x	0.04*
CCC(=NCc1ccco1)c1c(O)n(C2CCCCC2)c(=O)[nH]c1=O	i	-4*	10	11	0	0.054*
Cn1c(O)c(/C=C/C=Nc2ccccc2)c(=O)n(C)c1=O	i	x	-5	2	-2	0.051*
OCCOCC#CCN1CCOCC1	x	0.25	1	-34	-1	x
CCNC(=O)[C@H]1O[C@@H](n2cnc3c(N)ncnc32)[C@H](O)[C@@H]1O	i	x	0	-9	5	x
Nc1c([N+](=O)[O-])cc(F)c(N2CCNCC2)c1Br	i	-3.6*	-4	-4	-4	0.055*
O=C1N(c2cccc(Cl)c2)C(c2cccnc2)N2CCCN12 (stereo not given)	i	-0.068	-6	-16	-1	x
CCn1c(=O)cc(SCC(=O)N2CCC3(CC2)OCCO3)c2ccccc21	i	-0.54	-6	-6	0	x
CC1CCC(C(C)C)C(OC(=O)Cn2c(COc3ccccc3)[n+](C)c3ccccc32)C1 (stereo not given)	i	-8.8*	x	15	x	0.037*
COc1cc(C)c(CN2CCN(c3ccccc3)CC2)cc1C	i	x	-1	4	-9	x
Cn1c(O)c(C=Nc2ccccc2-c2ccccc2)c(=O)n(C)c1=O	i	0.18	x	-182	x	x
CC1=C(C/C(C)=C/c2ccccc2)/C(=C/CO)[C@H](O)[C@](C)(O)C12CC2	i	x	x	x	x	x
OC(c1cccc(Cl)c1)(c1cccc(Cl)c1)C1CN2CCC1CC2 (stereo not given)	i	-4.5*	-36	-21	0	0.052*
CN1c2ccccc2Oc2ccccc21	i	x	-4	3	-6	x
SMILES	HSV augment	ROMK primary	Arbovirus inh	m-calpain inh	Efa HMGR inh	ROMK hit retest
CCNCCNc1ccc([N+](=O)[O-])c2cccnc12	i	x	x	9	x	x
CN1CCN(c2cc(N3CCCCCC3)c(F)cc2[N+](=O)[O-])CC1	i	-3.6*	-28	3	-1	0.053*
COC(=O)C1=C(c2cccc(OC)c2OC)C[C@@H]2CC[C@H]1N2C(=O)NCCNC(C)=O	i	x	x	x	x	x
COC(=O)C1=C(c2cccc(OC)c2OC)C[C@@H]2CC[C@H]1N2C(=O)NCC1CC1	i	x	x	x	x	x
Nc1ccccc1-[n+]1c(-c2ccccc2)cc(-c2ccccc2)cc1-c1ccccc1	i	x	x	15	x	0.062*
Cc1nonc1OCCNCCNc1ccc([N+](=O)[O-])c2cccnc12	i	-5.3*	0	3	-2	0.053*
